TAR Tat displ – HIV-1 TAR-Tat binding disruption | z-score (test concentration not listed) | actives 0.6% (n = 100,000) | HIV-1 TAR RNA, Tat peptide displacement FRET; hits give high values; active means z-score of 3 or more in at least 2 runs
CDC25B-CDK2 inh – human CDC25B-CDK2/CyclinA binding inhibition. P30305+P24941. HTRF CDC25B-CDK2/CyclinA binding, anti-His/anti-Flag; hits give high values. z-score (concentration not given with the values). actives 0.72% (n = 94,000). AID 1259370; in the data active means z-score above about 3.2
An asterisk follows results filed as active; nt = no result given. Sampled rows, rich in hits. Any-hit rate of the full collection: about 0.9%.

SMILES	TAR Tat displ	CDC25B-CDK2 inh
Cc1cn2c(=O)cc(COC(=O)Cc3ccccc3)nc2s1	-1.19	nt
CCOc1ccc(C2C3=C(CCCC3=O)NC3=C2C(=O)c2ccccc23)cc1 (stereo not given)	-0.77	-2.13
CSc1nc2c(c(=O)[nH]1)C(c1cccc(O)c1)CC(=O)N2 (stereo not given)	2.81	-2.35
CC1(C(=O)NC2CCCC2)Cn2c(ccc2-c2ccco2)C(=O)N1Cc1ccco1 (stereo not given)	3.74*	nt
CCOC(=O)Cn1c(C2CC(=O)N(CC3CC3)C2)nc2ccccc21 (stereo not given)	-1.26	-2.29
COc1ccc(NC(=O)Nc2nnc(CC(=O)Nc3ccc(C)cc3)s2)cc1	nt	5.53*
NC(=O)CSc1nc2ccccc2c(=O)[nH]1	2.03	-0.94
Cc1cc(-c2ccc(=O)[nH]n2)cc(S(=O)(=O)N2CCCC2)c1C	2.24	nt
Cc1ncc(CO)c(CNc2ccc(C(C)C)cc2)c1O	0.58	nt
CCc1c(C)nc2nc(-c3ccco3)[nH]n2c1=O	-0.83	-0.34
N#CC1=C2SCN(CCc3ccccc3)CN2C(=O)CC1c1ccc(F)cc1 (stereo not given)	1.09	-0.26
CC(=O)N1CCOc2ccc(S(=O)(=O)N3CCc4ccccc43)cc21	0.82	nt
O=C1c2cc(O)cc(O)c2OC[C@@H]1c1ccc(O)c(O)c1	22.7*	nt
CCN(CC)C(=O)Nc1ccc2snnc2c1	1.15	9.12*
CN1/C(=C\c2cc[n+](C)cc2)Sc2ccccc21	7.52*	0.14
CCc1ccc(C(c2ccc(CC)o2)c2cc3c(cc2[N+](=O)[O-])OCCO3)o1	nt	4.4*
O=c1[nH]nc2c3cc(F)ccc3n(Cc3ccccc3)cc1-2	3.16*	-1.09
COc1ccc(C(=O)C2C(c3ccc(O)cc3)NC(=O)NC2(O)C(F)(F)F)cc1 (stereo not given)	nt	1.86
C=CCOc1ccc(C2CC(=O)Nc3c2c(C)nn3-c2nncc(-c3ccc(C)cc3)n2)cc1 (stereo not given)	2.86	-2.04
N#CC1=C2SCN(CCc3ccccc3)CN2C(=O)CC1c1cccs1 (stereo not given)	-0.38	3.74*
CCOCCCNC(=O)Cn1cc2c(n1)CCC(C)C2 (stereo not given)	nt	-2.1
Cc1c(C(=O)O)sc2ncnc(Nc3ccc4c(c3)OCCO4)c12	25*	nt
Nc1cccc(N2CCn3c(nc4cc(Cl)ccc43)C2)c1	-5.08	-0.91
COc1ccc([C@@H]2CC(=O)c3c(O)cc(O)cc3O2)cc1O	2.94	nt
CN(CC(=O)Nc1ccc2c(c1)OCO2)S(=O)(=O)c1ccc2c(c1)c(=O)n(C)c(=O)n2C	nt	0.55
SMILES	TAR Tat displ	CDC25B-CDK2 inh
COc1ccc(C2CC(=O)N3CN(c4ccccc4)CSC3=C2C#N)c(OC)c1 (stereo not given)	-1.41	5.22*
Cc1ccc(-c2ccc(=O)n(CC(=O)OC(C)C)n2)cc1C	0.45	-1.23
CCCn1cnc2cc(NCc3ccc(C)cc3)ccc21	0.51	13.5*
O=C(Oc1cc(O)cc2c1C[C@@H](OC(=O)c1cc(O)c(O)c(O)c1)[C@@H](c1cc(O)c(O)c(O)c1)O2)c1cc(O)c(O)c(O)c1	30.9*	nt
COc1ccc(C(=O)CSc2n[nH]c(-c3ccco3)n2)cc1C	-1.88	-3.23
O=C(/C=C/c1ccccc1)Nc1ccc2c(c1)C(=O)c1ccccc1C2=O	nt	-4.12
CCCn1c(=O)c2c(nc3n2CCN3Cc2ccccc2)n(C)c1=O	2.91	nt
O=C(Nc1nn2c(-c3ccco3)nnc2s1)c1ccc(F)cc1	0.03	-1.7
CC(C)(C)NC(=O)NCCn1cnc2cc(C(=O)N3CCCC3)ccc21	0.58	nt
Cc1ccc(CNc2ccc3c(c2)nc(C)n3C)cc1	1.15	-1.78
Cc1c(C(=O)C(=O)Nc2cccc(Br)c2)c2ccccc2n1C	nt	-1.85
O=C1C2=C(NC3=C(C(=O)c4ccccc43)C23C(=O)Nc2ccccc23)c2ccccc21	nt	12.3*
Cc1occc1-c1nnc(SCC(=O)c2ccc(Cl)cc2)o1	-2.33	0.95

Assay outcomes: PubChem, Center for Chemical Genomics, University of Michigan
